GIRK2 act = activators of NPY4-receptor-primed GIRK2 channels, summary, cell-based, HEK293, thallium flux. G protein-activated inward rectifier potassium channel 2 (Homo sapiens), P48051. HEK293 GIRK2/NPY4 cells, thallium flux fluorescence. activation (% efficacy), % for hits at 37.5 µM. 34,000 tested, under 10 active;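 active = primary screen hit, no activity in plain HEK293 cells, and in GIRK2-only cells above 5% efficacy rising with concentration; inactive = the rest, including fluorescent compounds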;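 also: efficacy is normalized control-subtracted fluorescence 15 s after thallium addition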
AMPAR-TARP mod = modulators of GluA2-stargazin AMPA receptor complexes, primary screen, cell-based, membrane potential dye; 40,000 compounds, 3.5% hits; AID 1259245, 2017; HEK293 GluA2+stargazin, membrane potential dye (FDSS), glutamate EC50; hits were called plate by plate, in both directions; calls only at 30 µM;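 active = any of four per-well response measures lying three or more SD from its plate-wide compound average, in either direction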
Target sequence (O88602 whole entry, looked up): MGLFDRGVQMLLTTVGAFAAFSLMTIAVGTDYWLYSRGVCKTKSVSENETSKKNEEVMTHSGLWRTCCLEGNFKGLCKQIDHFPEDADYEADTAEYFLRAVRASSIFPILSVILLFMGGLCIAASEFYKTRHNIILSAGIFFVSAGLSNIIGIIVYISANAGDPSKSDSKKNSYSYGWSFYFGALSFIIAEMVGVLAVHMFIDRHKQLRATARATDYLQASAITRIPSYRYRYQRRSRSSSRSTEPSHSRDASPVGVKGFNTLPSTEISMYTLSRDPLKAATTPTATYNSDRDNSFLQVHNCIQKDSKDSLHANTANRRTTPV
Target sequence (P19491 whole entry, looked up): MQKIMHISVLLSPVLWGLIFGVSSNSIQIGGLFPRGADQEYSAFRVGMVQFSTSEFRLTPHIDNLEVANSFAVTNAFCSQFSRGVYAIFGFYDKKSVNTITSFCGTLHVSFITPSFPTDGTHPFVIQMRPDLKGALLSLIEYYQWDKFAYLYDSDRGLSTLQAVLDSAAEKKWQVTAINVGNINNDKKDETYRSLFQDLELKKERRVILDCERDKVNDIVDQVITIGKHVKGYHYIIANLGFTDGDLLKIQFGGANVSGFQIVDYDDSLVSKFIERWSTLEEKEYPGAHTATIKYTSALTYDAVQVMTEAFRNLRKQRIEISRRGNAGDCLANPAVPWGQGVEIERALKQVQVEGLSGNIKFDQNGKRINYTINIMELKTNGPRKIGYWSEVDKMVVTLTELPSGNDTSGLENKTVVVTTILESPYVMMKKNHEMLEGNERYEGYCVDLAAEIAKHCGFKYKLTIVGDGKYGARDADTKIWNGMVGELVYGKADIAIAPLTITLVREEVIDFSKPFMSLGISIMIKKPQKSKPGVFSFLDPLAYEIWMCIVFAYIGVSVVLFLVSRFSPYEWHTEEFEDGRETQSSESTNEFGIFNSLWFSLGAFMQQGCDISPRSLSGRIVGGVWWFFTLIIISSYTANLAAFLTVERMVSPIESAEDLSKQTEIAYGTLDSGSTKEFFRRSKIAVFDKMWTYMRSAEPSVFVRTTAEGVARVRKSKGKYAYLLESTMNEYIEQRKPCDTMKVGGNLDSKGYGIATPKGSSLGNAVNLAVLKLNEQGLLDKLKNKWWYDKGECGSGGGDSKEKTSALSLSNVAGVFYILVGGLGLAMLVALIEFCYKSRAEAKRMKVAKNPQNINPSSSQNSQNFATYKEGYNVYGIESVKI
* hit, by the source's call; i = inactive; . = not tested or not shown; + = active, no number. Shown is part of a subset that was picked to be rich in hits.

SMILES	GIRK2 act	AMPAR-TARP mod
O=C(NCCCn1nc(-c2ccc(F)cc2)ccc1=O)c1ccccc1Cl	i	i
Cc1ccc(NS(=O)(=O)c2ccc(F)cc2)cc1N1CCCCC1=O	i	+
COc1cccc(C(CNC(=O)COc2ccc(C)cc2)N2CCOCC2)c1 (stereo not given)	.	i
CC(C)(C)NC(=O)N1CCC(CNC(=O)C(=O)NCCC2=CCCCC2)CC1	i	i
O=C(NCC(O)(c1ccccc1)C(F)(F)F)c1cccc(C(F)(F)F)c1 (stereo not given)	i	+
CCOC(=O)c1sc(NC(=O)C2CCN(S(=O)(=O)c3ccc(OC)cc3)CC2)cc1C	i	i
CCOC(=O)c1nnn(CC(=O)Nc2ccc(C(=O)OC)cc2)c1C(=O)OCC	i	i
COc1ccc(S(=O)(=O)CC(=O)N2CCN(c3nc4c(C)ccc(Cl)c4s3)CC2)cc1	.	i
CN1CCN(n2c3c(c(SCC(=O)Nc4cccc5ccccc45)nc2=O)CCC3)CC1	i	i
Cn1c(=O)c2c(nc3n(CCN4CCOCC4)c(-c4ccccc4)cn23)n(C)c1=O	.	+
O=C(COc1ccccc1C1CC(c2cccs2)=NN1C(=O)c1ccccc1)N1CCCC1 (stereo not given)	.	i
Cc1cc(C(F)F)n2ncc(C(=O)NC3CCCCCC3)c2n1	.	i
Cc1nn(C2CCS(=O)(=O)C2)c(C)c1CC(=O)Nc1nnc(SCc2ccccc2)s1 (stereo not given)	i	i
Cc1ccc(-n2c(C)c(C)n3c4c(=O)n(CC(=O)OCc5ccccc5)c(=O)n(C)c4nc23)cc1	.	i
CCN1CCc2c(sc(NC(=O)c3ccc(C)c(C)c3)c2-c2nc3ccccc3s2)C1	.	i
CC(C)(C)n1nc2c(c1NC(=O)C(=O)NCc1ccccc1)CS(=O)(=O)C2	i	i
O=C(Nc1ccc([N+](=O)[O-])cc1)C(=O)N1CCC(O)CC1	.	i
COc1ccc(Cl)cc1NC(=O)C(=O)NCCN1CCOC(c2ccccc2)C1 (stereo not given)	i	.
COc1ccccc1CNC(=O)C(=O)NCC(c1cccc2ccccc12)N(C)C (stereo not given)	i	.
CCN(CC)S(=O)(=O)c1ccc(C(=O)Nc2nnc(-c3cc(C)n(C)n3)o2)cc1	i	+
CC(=O)Nc1ccc(NC(=O)C(=O)NCc2ccco2)cc1	i	i
COc1ccc(S(=O)(=O)CC(=O)Nc2ccccc2Oc2ccccc2)cc1	i	+
CC(C)(C)CC(=O)Nc1ccc(CC(=O)N2CCOCC2)cc1	i	i
COc1ccccc1C(=O)Nc1cccc(Oc2ccc(C)nn2)c1	i	i
O=C(Nc1ccc2ncsc2c1)c1ccc(S(=O)(=O)N2CCc3ccccc3C2)cc1	i	i
SMILES	GIRK2 act	AMPAR-TARP mod
CCn1c(=O)c2c(nc3oc(C)c(C)n32)n(C)c1=O	i	+
COc1ccc(-c2c(C)nn3c(N4CCN(Cc5ccccc5)CC4)cc(C)nc23)cc1OC	i	+
COc1ccc(F)cc1S(=O)(=O)NCC1COC2(CCCCC2)O1 (stereo not given)	i	i
CCOc1ccc(OCCNC(=O)c2cc3cccc(OCC)c3oc2=O)cc1	i	i
N#Cc1ccsc1NC(=O)CCCS(=O)(=O)c1ccccc1	i	+
Cc1ccc(Cn2cc(C(=O)Nc3c(C)cccc3C)ccc2=O)cc1	i	i
CC1(C)CC(=O)C2=C(C1)NC1=C(C(=O)c3ccccc31)C2c1ccc(C(F)(F)F)cc1 (stereo not given)	.	+
O=C(NCC1CCN(C(=O)c2cc3ccccc3o2)CC1)c1cc(-c2ccccc2)on1	i	+
CS(=O)(=O)c1ccc(NC(=O)C2(c3ccc(Cl)cc3)CCCC2)cc1	i	i
CC(C)(C)n1nc2c(c1-n1cccc1)CN(C(=O)c1cc3ccccc3oc1=O)C2	i	+
Cc1cn(C)nc1C(=O)Nc1nc2ccc(S(C)(=O)=O)cc2s1	i	+
O=C1CN(C(=O)c2ccccc2)c2ccccc2N1	.	i
CN(C)C(=O)Cc1ccc(NS(=O)(=O)c2cccs2)cc1	i	i
Cc1cccc(Cn2c(N3CCC(C(N)=O)CC3)nc3c2c(=O)n(C)c(=O)n3C)c1	.	i
Cc1ccc(N2CCN(c3ccc(S(=O)(=O)c4ccccc4)nn3)CC2)c(C)c1	i	i
Cc1ccc(-n2ncc3c(=O)n(CC(=O)N4CCc5ccccc54)cnc32)c(C)c1	.	+
COc1cccc(NC(=O)Cn2c(=O)c(CNc3ccccc3)cc3ccc(OC)cc32)c1	.	+
CCOC(=O)N1CCN(c2nnc(SCC(=O)NCc3ccco3)s2)CC1	i	i
O=C(Nc1ccc2c(c1)CN(C(=O)C1CC1)CC2)c1ccc2nsnc2c1	i	+
COc1cn2c(cc1=O)C(=O)N(CCNC(=O)c1cccc(Cl)c1)CC2	i	i
COc1cc(OC)cc(C(=O)Nc2nnc(-c3ccc(Br)s3)o2)c1	i	+
O=C(NCC(=O)N1CCOC(c2ccccc2)C1)c1ccc(-c2ccccc2)cc1 (stereo not given)	i	.
COc1ccccc1-c1ccc(=O)n(Cc2cccc3ccccc23)n1	i	i
O=C(NCCn1ncc2c(N3CCN(c4ncccn4)CC3)ncnc21)c1cnccn1	.	i
COC(=O)C1=C(C)NC(=O)NC1c1ccccc1OCc1ccccc1 (stereo not given)	.	i
SMILES	GIRK2 act	AMPAR-TARP mod
Cc1nc(NC(=O)Cn2c(-c3cnccn3)nc3ccccc32)sc1C(=O)N(C)C	i	i
Cn1c(=O)c2c(nc(N=Nc3c(O)[nH]c4ccccc34)n2Cc2ccccc2)n(C)c1=O	.	i
O=C(CS(=O)(=O)c1ccc(Cl)s1)Nc1cccc(C(F)(F)F)c1	i	+
CCc1ccccc1NC(=O)CN(c1ccc(C)cc1)S(=O)(=O)c1ccsc1C(=O)OC	i	+
CCCc1nnc2c(=O)n(-c3cc(C)cc(C)c3)ccn12	i	+
COc1ccc(S(=O)(=O)CCCC(=O)Nc2sccc2C#N)cc1	.	i
COc1ccc(C)cc1S(=O)(=O)NCCN1CCC(c2cccs2)CC1	i	i
OC(COc1ccc2cc(Br)ccc2c1)CN1CCN(c2ccccn2)CC1 (stereo not given)	.	+
COc1ccc(S(=O)(=O)Nc2nc3ccccc3nc2NCCC2=CCCCC2)cc1	.	i
COc1ccc(NC(=O)C(=O)NCC(c2cccs2)N(C)C)c(OC)c1 (stereo not given)	i	i
O=C(Nc1c2c(nn1-c1ccc(Cl)cc1)CS(=O)(=O)C2)C(=O)N1CCCC1	i	i
COc1ccc2nc(-c3ccc(C)c(NS(=O)(=O)c4ccc(C)s4)c3)cn2n1	i	+
Cc1ccc(S(=O)(=O)NC2CC(C)(C)NC(C)(C)C2)cc1	.	i
c1ccc(N2CCN(c3nc(NCc4ccco4)c4ccccc4n3)CC2)cc1	.	i
O=C(NCc1cccs1)NCC1CCN(C(=O)c2cc3ccccc3o2)CC1	i	i
COc1cc(-c2cc(C(=O)O)c3[nH]c(-c4ccccc4)nc3n2)cc(OC)c1O	i	.

From PubChem
